Drawing on PubChem BioAssay (NCI), this text covers growth for 40 compounds.

The structures appear in SMILES notation. The panel holds about 83,000 compounds, 20% with a hit somewhere; the sample as a whole holds those more often.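 48-hour exposure, single concentration, 96-well plates; percent growth endpoint where 0 means no net growth. Active: below 10.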 Unmarked numbers belong to inactive results. Calls of active or inactive are those of the source.

This experiment has as its system A549/ATCC NSCLC. Briefly: NCI-60 one-dose screen, 48 h (100 = growth as untreated, 0 = no growth, -100 = all killed). To be noted: 10 µM. The method, then:
Growth inhibition of the A549/ATCC human Non-Small Cell Lung tumor cell line is measured as a screen for anti-cancer activity. Cells are grown in 96 well plates and exposed to the test compound for 48 hours. Compounds are tested at a single concentration, which is 10^-5 M for most compounds. The reported endpoint is percent growth (GI% or GIPRCNT), where numbers from 0 - 100% represent growth inhibition, and numbers from -100% - 0 represent cell death. For example, a value of 40 represents 60% growth inhibition. A value of 0 means no net growth occurred over the course of the experiment. A value of -40 indicates 40% of cells at the beginning of the experiment died by the end of the experiment. A value of -100 means all cells are dead at the end of the experiment.
NCI-60 Human Tumor Cell Lines Screen was performed using the standard one-dose NCI protocol, which is described in more detail at https://dtp.cancer.gov/discovery_development/nci-60/default.htm.
Compounds with GIPRCNT values below 10 were considered active. Activity score was based on GIPRCNT using the following formula: […]
Score is 0 for GIPRCNT values of 100 or above, 50 for GIPRCNT values of 0, and 100 for GIPRCNT values of -100.
Consider `COc1cccc(O)c1/C=C1\SCc2cc3c(OC)cccc3[o+]c21`, for which the growth was 108%.

On to `O=C(CN1CCN(c2ncnc3c2cnn3-c2ccccc2)CC1)Nc1ccc(Cl)cc1`, for which the growth was 67%.

Take `COc1ccc(Cc2nn(CC(=O)N/N=C/c3ccc([N+](=O)[O-])cc3)c(=O)c3c(C)noc23)cc1`: the growth is 22.5%.

On to `Cc1cc(N=C2NC(=O)/C(=C/c3cc(C(C)(C)C)c(O)c(C(C)(C)C)c3)S2)n[nH]1`, for which the growth is 9.9% (active).

For the compound `COc1ccc(C2c3sc4ccc(C)cc4c3Oc3nc(N)nc(N)c32)cc1` (stereo not given), the growth is 92.2%.

In the case of `O=C(CSc1nc2ccccc2c(=O)n1-c1ccc(Cl)cc1)Nc1ccc(-c2nc3ccc([N+](=O)[O-])cc3[nH]2)cc1`, the growth is 50.2%.

Take `COc1ccc(Cc2nn(CC(=O)N/N=C/c3ccc(Br)cc3)c(=O)c3c(C)noc23)cc1`: the growth is 6.92% (active).

Take `COc1cc2oc(-c3cccc(C(=O)Nc4ccc(Cl)cc4)c3)cc(=O)c2c(OCCNC(=O)[C@@H](N)CO)c1OC`: the growth is 102%.

With `O=C(O)CCN1C(=O)/C(=C/C=C/c2ccc([N+](=O)[O-])o2)SC1=S`, the growth was 10.4%.

For the compound `COc1ccc(OC)c(-n2cc(C#N)c(N)c2C(=O)c2ccc(Cl)cc2Cl)c1`, the growth is 51.9%.

In the case of `COC(=O)CNC(=O)COc1c(OC)c(OC)cc2oc(-c3cccc(C(=O)Nc4ccc(Cl)cc4)c3)cc(=O)c12`, the growth is 75.4%.

Regarding `COc1ccccc1-n1cc(C#N)c(N)c1C(=O)c1ccc(Cl)cc1Cl`, the growth is 41.9%.

Regarding `CCOC(=O)C1=C(N)N(c2ccc(C)cc2)C2=C(C(=O)CC(C)(C)C2)C1c1ccccc1Br` (stereo not given), the growth is 80.9%.

On to `O=C1NC2C=CC=CC2/C1=C1/SC(=S)N(C2CC(=O)N(c3ccc(Br)cc3)C2=O)C1=O` (stereo not given), for which the growth was 99%.

Consider `COc1cccc(C(=O)CSc2nc(-c3ccc(OCc4ccccc4)c(OC)c3)c(C#N)c(=O)[nH]2)c1`, for which the growth is 98.5%.

With `O=C(CC(=O)Nc1ccc(Oc2ncnc3scc(Nc4n[nH]c(=S)s4)c23)cc1)Nc1ccc(Cl)cc1`, the growth was 83%.

For the compound `Cn1cc(-c2cc(N)n3nc(-c4cn(C)c5ccccc45)cc3n2)c2cc(F)ccc21`, the growth was -23.5% (active).

On to `C#CCOc1cc(N(CC)CC)ccc1C(C(=O)NC(C)(C)C)N(C(=O)C1CCc2cc(F)ccc2O1)c1ccc(F)cc1F` (stereo not given), for which the growth is 37.5%.

For the compound `COc1ccc(C2OC[C@@]3(C)C4CC[C@]5(C)C(CC=C6C7CC(C)(C)CC[C@]7(C(=O)O)CC[C@]65C)[C@@]4(C)C[C@@H](O)[C@@H]3O2)cc1` (stereo not given in full), the growth was 39%.

On to `Cc1ccc(-c2nc(C#N)c(S(=O)(=O)N3CCN(S(C)(=O)=O)CC3)o2)cc1`, for which the growth is 92.9%.

On to `C#C[C@]1(O)CC[C@H]2[C@@H]3CC=C4c5sc(Nc6ccc(N(C)C)cc6)nc5CC[C@]4(C)[C@H]3CC[C@@]21C`, for which the growth is 20.5%.

As for `Cc1ccc(COc2ccc(NC(=O)Nc3ccc(Cl)c(C(F)(F)F)c3)cc2)cc1`, the growth is 64.7%.

Turning to `O=C(Nc1ccc(OCc2ccc(Cl)cc2)cc1)Nc1ccc(Cl)c(C(F)(F)F)c1`, the growth was 16.2%.

On to `O=C1NC(=S)S/C1=C\c1cn(-c2ccccc2)nc1-c1ccc([N+](=O)[O-])cc1`, for which the growth is 15.2%.

Take `CC1(C)CC[C@]2(C(=O)O)CC[C@]3(C)C(=CCC4[C@@]5(C)C[C@@H](O)[C@@H]6OC(c7cccc(F)c7)OC[C@@]6(C)C5CC[C@]43C)C2C1` (stereo not given in full): the growth is 19.8%.

For `Cn1cc(-c2cc3nc(-c4c[nH]c5ccccc45)cc(N)n3n2)c2cc(Cl)ccc21`, the growth is -84.6% (active).

As for `CC1[C@H]2[C@H](C[C@H]3[C@@H]4CC=C5c6sc(Nc7cccc(Cl)n7)nc6CC[C@]5(C)[C@H]4CC[C@@]32C)O[C@]12CC[C@@H](C)CO2` (stereo not given in full), the growth is 96.1%.

For the compound `O=C(Nc1ccc(Oc2ncnc3scc(Nc4n[nH]c(=S)s4)c23)cc1)C1(C(=O)Nc2cccc(C(F)(F)F)c2)CC1`, the growth was 92.5%.

Regarding `Fc1ccc(/C=C/c2nc3ccccc3n3c(-c4ccc(Cl)cc4)nnc23)cc1`, the growth is 82%.

Turning to `O=C(CN1CCN(c2ncnc3c2cnn3-c2ccccc2)CC1)Nc1ccc(Br)cc1`, the growth was 75.2%.

For `COc1ccc(-n2c(SCC(=O)NNS(=O)(=O)c3ccccc3)nc3ccc(Cl)cc3c2=O)cc1`, the growth was 106%.

On to `COc1ccc(Cn2cc(C#N)c(N)c2C(C)=O)c(OC)c1`, for which the growth is 103%.

As for `Cn1cc(-c2nnc(N)nc2-c2c[nH]c3ccc(F)cc23)c2cc(Br)cnc21`, the growth is 66.2%.

Turning to `COc1cc(C2CC(c3ccc(Oc4ccc(Cl)cc4)cc3)=NN2c2nc(-c3ccc(Cl)cc3)c(C#N)c(N3CCOCC3)n2)cc(OC)c1OC` (stereo not given), the growth is 97.9%.

For `Cc1ccc2c(c1)C(=O)/C(=C/c1c[nH]c3ccccc13)S2`, the growth is 64.6%.

For `COc1ccc(C2c3sc4ccc(C)cc4c3Oc3nc[nH]c(=O)c32)cc1` (stereo not given), the growth was 97.9%.

With `Cn1cc(-c2nc(N)nnc2-c2c[nH]c3ccccc23)c2cc(Br)cnc21`, the growth is 16.4%.

As to `Cc1cc(N=C2NC(=O)S/C2=C\c2ccc(F)cc2)n[nH]1`, the growth is 18.9%.

Turning to `COc1ccc2[nH]cc(-c3nc(N)nnc3-c3cn(C)c4ncc(Br)cc34)c2c1`, the growth is 17.7%.

Consider `O=C(CSc1nc2ccccc2c(=O)n1-c1ccc(Cl)cc1)Nc1ccc(-c2nc3ccccc3[nH]2)cc1`, for which the growth was -16.8% (active).
